# MITF inh = inhibitors of human MITF; O75030; AlphaScreen MITF homodimerization, bead proximity signal; inhibition, % at 2.6 µM; 0.91% of 650,000 active; AID 1259374; in the data active means inhibition above about 50%;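 further: 0% = vehicle wells with protein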
# TEAD-YAP inh = TEAD-YAP interaction inhibition. HEK-TIYL cells, TEAD-Gal4/YAP UAS-luciferase luminescence. inhibition, % at 9.12 µM. 1.4% of 640,000 active. AID 1259422; in the data active means inhibition above about 32%;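 further: 0% = median of test compound wells and 100% = reference inhibitor wells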
# FBW7 activator = human FBW7 E3 ligase activation, primary screen | Q969H0 | AlphaScreen FBW7–phospho-cyclin E peptide binding, activator screen | normalized activity (activation), % at 26.1 µM | 0.13% of 650,000 active | AID 1259310; in the data active means normalized activity above about 1.9%;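 further: purified mutant Fbw7 with reduced substrate affinity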
# Target sequence (Q969H0 whole entry, looked up): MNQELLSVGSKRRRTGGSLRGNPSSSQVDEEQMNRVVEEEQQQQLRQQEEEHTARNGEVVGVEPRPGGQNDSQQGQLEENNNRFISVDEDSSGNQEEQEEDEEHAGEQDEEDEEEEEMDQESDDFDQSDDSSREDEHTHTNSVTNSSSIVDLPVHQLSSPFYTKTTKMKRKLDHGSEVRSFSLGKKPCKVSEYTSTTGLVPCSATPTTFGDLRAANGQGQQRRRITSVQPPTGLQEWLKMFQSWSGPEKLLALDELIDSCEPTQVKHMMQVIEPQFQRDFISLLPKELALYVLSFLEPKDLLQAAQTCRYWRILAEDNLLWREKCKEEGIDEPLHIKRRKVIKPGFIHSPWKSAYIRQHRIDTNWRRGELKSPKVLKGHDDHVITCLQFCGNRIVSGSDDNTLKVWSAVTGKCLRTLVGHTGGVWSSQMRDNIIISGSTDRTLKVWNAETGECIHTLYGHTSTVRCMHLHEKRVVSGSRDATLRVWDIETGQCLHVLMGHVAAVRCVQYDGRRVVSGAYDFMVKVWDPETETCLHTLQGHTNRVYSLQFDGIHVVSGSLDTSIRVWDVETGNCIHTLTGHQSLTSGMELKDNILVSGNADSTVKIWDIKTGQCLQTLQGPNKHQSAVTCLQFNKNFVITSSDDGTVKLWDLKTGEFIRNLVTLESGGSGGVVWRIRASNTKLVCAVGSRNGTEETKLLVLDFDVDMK
# GPR151 ag = activators of human GPR151; Q8TDV0; PathHunter beta-arrestin GPR151 cells, luminescence; activation, % at 11.2 µM; 1% of 650,000 active; AID 1508602; in the data active means activation above about 4.9%;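 further: 0% = median of compound wells and 100% = cells with positive control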
# Active calls of the source: *. Most compounds without a hit are left out; they make up all but 3.5% or so of the library.
SMILES,MITF inh,TEAD-YAP inh,FBW7 activator,GPR151 ag
O=C(N/N=C/c1ccccc1O)c1ccccc1[N+](=O)[O-],13.8,4.3,-0.6,0.9
Cc1ccc(-n2cc(/C=C3/C(=O)NC(=O)N(Cc4ccco4)C3=O)cn2)cc1,72.8*,-17.2,-0.9,0.8
NC(=O)c1cccc(-c2cnn3c(N4CCN(c5ccccn5)CC4)ccnc23)c1,-7.1,3.2,0.1,0.3
Cc1cnc(Nc2cnccn2)nc1NCCc1ccc(O)cc1,14.7,35.7*,0.2,-1.4
Cc1ccccc1OCC(=O)N/N=C/c1ccc(F)cc1,12.2,-1.7,0.1,0.6
COc1ccc(NC(=O)N2CCc3c([nH]c4ccccc34)C2C)cc1 (stereo unspecified),8.0,7.0,-0.1,2.3
COc1ccc(-c2c(C)oc3cc(OS(C)(=O)=O)ccc3c2=O)cc1,3.1,36.9*,-0.1,0.5
O=C1CN(c2ccc(S(=O)(=O)N3CCCC3)cn2)CCN1,-9.2,4.7,-0.1,0.9
CC(=O)c1cccc(-c2nc(Nc3ccc(Oc4ccccc4)cc3)c3ncn(C(C)C)c3n2)c1,2.0,5.8,0.0,0.4
COc1cccc(-c2csc3nnc(SCC(=O)c4ccc(NC(C)=O)cc4)n23)c1,10.4,3.3,13.1*,0.0
COc1ccccc1NC(=O)CSc1nnc(-c2ccncc2)n1-c1ccccc1C,1.4,61.9*,0.0,0.8
OC1(c2ccccc2)CSC(=Nc2cccnc2)N1CCCn1ccnc1 (stereo unspecified),18.0,43.4*,0.4,0.7
CS(=O)(=O)c1ccccc1C(=O)Nc1nc(-c2ccc(C#N)cc2)cs1,4.2,34.0*,0.1,0.5
COc1cc(OC)c(C(=O)OCc2ccccc2Cl)cc1OC,4.8,-3.6,0.2,1.6
CC(CC(=O)Nc1cc([N+](=O)[O-])ccc1Cl)c1ccccc1 (stereo unspecified),2.3,-12.0,0.1,-0.8
COCCOC(=O)c1c(C)oc2ccc(OCC(=O)NN)cc12,0.6,-0.8,-0.1,-0.3
CC12CCC(C(=O)O/N=C(\C#N)c3nc4ccccc4s3)(OC1=O)C2(C)C (stereo unspecified),-12.1,7.0,-0.1,-0.4
COC(=O)/C=C/CSc1nnc(-c2ccc(Cl)cc2Cl)o1,12.7,91.5*,0.0,1.0
O=C(NCCc1ccccc1)C1(S(=O)(=O)c2ccc(Cl)cc2)CC1,-23.5,3.2,2.0*,0.0
Cn1c(=O)c2c(ncn2CC(=O)N/N=C/c2ccccc2F)n(C)c1=O,-1.5,2.0,0.2,-0.1
CC(=O)CSc1nnc(-c2ccc(N(C)C)cc2)n1C,10.1,-1.2,-0.1,-0.7
CC1=NN(C(=O)c2csc(C(C)C)c2)C(O)(C(F)F)C1 (stereo unspecified),-1.9,-3.5,-0.1,0.5
O=C(O)c1cc(-c2ccc3c(c2)OCO3)nc2cc3c(cc12)OCCO3,15.9,32.3*,0.2,-0.3
Cc1sc2nc(Cc3ccccc3)n(C3CCN(C(=O)c4ccco4)CC3)c(=O)c2c1C,5.7,-6.1,0.1,0.5
O=C(NCc1ccco1)c1ccc2cncc(-c3cc4ccccc4o3)c2n1,3.3,54.2*,-0.3,0.2
SMILES,MITF inh,TEAD-YAP inh,FBW7 activator,GPR151 ag
COc1ccc(OCCn2c(-c3ccc(Cl)cc3)nc3ccccc3c2=O)cc1,-2.9,-10.3,0.0,-1.1
COc1ccc(/C(C)=N/NC(=S)NCCc2ccccc2)c(O)c1,87.3*,2.4,0.3,-0.7
O=c1c(Cl)c(Cl)cnn1Cc1ccccc1Cl,12.7,33.4*,0.6,0.6
O=C(Cc1ccc(Cl)cc1)Nc1ncc([N+](=O)[O-])s1,12.8,-35.6,0.1,-4.7
Cc1nn2c(N(C)CCO)c3c(nc2c1-c1ccccc1)CCCC3,-51.1,4.0,-0.1,-0.3
CC(=C/c1ccccc1)/C=N/n1c(-c2ccncc2)n[nH]c1=S,1.6,38.7*,0.0,0.6
C(=N\Nc1ccc2ccccc2n1)/c1cccnc1,3.3,75.1*,0.0,-6.2
CCCCOC(=O)c1ccc(NC(=O)COc2ccc(Cl)cc2Cl)cc1,10.6,7.6,0.1,-0.2
CCC(C)C(=O)Nc1ccc(-c2nc3ccccc3o2)cc1 (stereo unspecified),-6.8,37.8*,-0.1,-2.8
CC(=O)Nc1ccc(NS(=O)(=O)c2c(C)[nH]c(=O)[nH]c2=O)cc1,10.7,9.8,0.1,0.5
O=C(NCCCn1ccnc1)c1ccc2cncc(-c3cc4ccccc4o3)c2n1,-1.8,46.3*,-0.3,-1.2
OCC#CCSc1ncnn1-c1ccccc1,11.7,0.2,7.2*,1.1
COC(=O)CCCNc1nncc(-c2ccc3c(c2)OCO3)n1,2.1,34.7*,0.0,1.2
C/C(=N\NC(=S)NCCc1ccccc1)c1ccccn1,25.8,88.1*,-0.9,0.9
O=C(CSc1nnc2ncccn12)NCc1ccco1,9.8,-5.5,-0.1,-0.6

# Source: PubChem (The Scripps Research Institute Molecular Screening Center)
